Experimental data as given in the supplement of paper PMC10127200.
Structures can show the parent of a compound that is named as a salt.

Tests used:
Test in all cases: Euclidean distance of Cell Painting phenotypic profile (signed KS, 77 features) to DMSO centroid (dimensionless distance); 5 or 10 uM (library dependent); higher = stronger phenotypic change vs DMSO (phenoactivity)
Conditions in all cases: 48 h
[1] = test system: 786-O
Procedure, shortened: (§1)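 Phenoactivity is defined as the Euclidean distance from a compound profile to the median vehicle profile. Each profile comprised 77 Harmony features, scored as signed Kolmogorov-Smirnov statistics versus same-plate vehicle wells, then plate-position corrected, correlation-weighted and replicate-averaged at the top dose. Five cancer lines and one healthy fibroblast line were exposed to library compounds for 48 h at 10 or 5 uM (0.1% DMSO final).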

[2] = test system: A549
Procedure, shortened: as §1

[3] = test system: DU145
Procedure, shortened: as §1

[4] = test system: FB
Procedure, shortened: as §1

[5] = test system: HEPG2
Procedure, shortened: as §1

[6] = test system: OVCAR4
Procedure, shortened: as §1

Row | SMILES | Euclidean distance [1] | Euclidean distance [2] | Euclidean distance [3] | Euclidean distance [4] | Euclidean distance [5] | Euclidean distance [6]
1 | CN(C)CCN(Cc1ccc(Cl)cc1)c1ccccn1 [Chloropyramine hydrochloride] | 0.88 | 1.23 | 1.39 | 1.03 | 0.594 | 1.1
2 | CCCCCCOC(=O)NC(=N)c1ccc(NCc2nc3cc(C(=O)N(CCC(=O)OCC)c4ccccn4)ccc3n2C)cc1 [Dabigatran Etexilate] | 1.9 | 1.35 | 1.17 | 1.58 | 1.58 | 1.47
3 | CCOc1nc2cccc(C(=O)OCc3oc(=O)oc3C)c2n1Cc1ccc(-c2ccccc2-c2noc(=O)[nH]2)cc1 [Azilsartan Medoxomil] | 0.852 | 1.33 | 0.487 | 0.689 | 0.927 | 0.929
4 | OC[C@H]1O[C@@H](OCCc2ccc(O)cc2)[C@H](O)[C@@H](O)[C@@H]1O [Salidroside] | 1.05 | 0.737 | 0.796 | 0.815 | 0.763 | 1.5
5 | COc1ccccc1OCC(O)CO (stereo unspecified) [Guaifenesin] | 1.05 | 0.957 | 1.4 | 1.24 | 1.99 | 1.31
6 | COc1cc(NC(C)CCCN)c2ncccc2c1 (stereo unspecified) [Primaquine Diphosphate] | 0.845 | 2.02 | 1.16 | 2.24 | 2.3 | 1.51
7 | C[C@@H]1NC(=O)[C@@H](N)CNC(=O)[C@H](C2CCNC(=N)N2)NC(=O)/C(=C/NC(N)=O)NC(=O)[C@H](CNC(=O)CC(N)CCCN)NC1=O.N=C1NCC[C@H]([C@@H]2NC(=O)/C(=C/NC(N)=O)NC(=O)[C@H](CNC(=O)C[C@@H](N)CCCN)NC(=O)[C@H](CO)NC(=O)[C@@H](N)CNC2=O)N1 [Capreomycin Sulfate] | 0.925 | 0.995 | 1.37 | 1.11 | 0.78 | 1.14
8 | NCCCS(=O)(=O)O [Homotaurine] | 1.14 | 1.27 | 0.97 | 0.97 | 0.248 | 1.36
9 | Cc1onc(-c2ccccc2Cl)c1C(=O)N[C@@H]1C(=O)N2[C@@H]1SC(C)(C)[C@@H]2C(=O)O [Cloxacillin Sodium] | 0.711 | 0.744 | 0.6 | 0.941 | 1.02 | 1.39
10 | CC(C(=O)O)c1cccc(Oc2ccccc2)c1 (stereo unspecified) [Fenoprofen Calcium] | 0.95 | 0.634 | 0.599 | 0.997 | 1.16 | 1.97
11 | CCOc1nc2cccc(C(=O)O)c2n1Cc1ccc(-c2ccccc2-c2noc(=O)[nH]2)cc1 [Azilsartan] | 0.834 | 0.784 | 0.835 | 0.563 | 0.88 | 0.784
12 | Nc1c(Br)cc(Br)cc1CN[C@H]1CC[C@H](O)CC1 [Ambroxol] | 1.17 | 0.59 | 0.867 | 0.611 | 0.645 | 0.78
13 | Fc1ccc([C@@H]2CCNC[C@H]2COc2ccc3c(c2)OCO3)cc1 [Paroxetine HCl] | 1.46 | 1.59 | 1.59 | 1.93 | 2.28 | 1.54
14 | CC[C@@H]([C@H](C)O)n1ncn(-c2ccc(N3CCN(c4ccc(OC[C@@H]5CO[C@@](Cn6cncn6)(c6ccc(F)cc6F)C5)cc4)CC3)cc2)c1=O [Posaconazole] | 3.81 | 2.06 | 2.09 | 2.3 | 1.43 | 1.21
15 | CC(=O)[C@H]1CC[C@H]2[C@@H]3C[C@H](C)C4=CC(=O)CC[C@]4(C)[C@H]3[C@@H](O)C[C@]12C [Medrysone] | 1.22 | 1.8 | 1.96 | 1.72 | 0.963 | 1.81
16 | CC(=O)N(O)CCCCCNC(=O)CCC(=O)N(O)CCCCCNC(=O)CCC(=O)N(O)CCCCCN [Deferoxamine mesylate] | 2.45 | 2.58 | 6.88 | 2.61 | 2.02 | 2.86
17 | CCN1CCN(C(=O)N[C@@H](C(=O)N[C@@H]2C(=O)N3[C@@H]2SC(C)(C)[C@@H]3C(=O)O)c2ccccc2)C(=O)C1=O [Piperacillin Sodium] | 1.11 | 0.62 | 0.884 | 1.1 | 0.514 | 1.25
18 | CCCCCCCCc1ccc(CCC(N)(CO)CO)cc1 [Fingolimod] | 5.32 | 4 | 5.79 | 2.18 | 5.29 | 4.16
19 | O=C(Nc1ccc(Oc2ccc(Cl)cc2)c(Cl)c1)c1cc(I)cc(I)c1O [Rafoxanide] | 1.36 | 1.72 | 1.23 | 1.19 | 1.44 | 1.54
20 | CO[C@H]1C[C@@H]2CC[C@@H](C)[C@@](O)(O2)C(=O)C(=O)N2CCCC[C@H]2C(=O)O[C@H]([C@H](C)C[C@@H]2CC[C@@H](OP(C)(C)=O)[C@H](OC)C2)CC(=O)[C@H](C)/C=C(\C)[C@@H](O)[C@@H](OC)C(=O)[C@H](C)C[C@H](C)/C=C/C=C/C=C/1C [Deforolimus] | 2.73 | 2.02 | 1.35 | 3.08 | 1.23 | 2.14
21 | C[C@H](Nc1ncnc2[nH]cnc12)c1cc2ccc(F)cc2nc1-c1ccccn1 | 0.651 | 0.745 | 1.41 | 1.61 | 1.01 | 1.19
22 | Oc1cc(O)c2c(c1)O[C@H](c1ccc(O)c(O)c1)[C@H](O)C2 [(-)Epicatechin] | 1.1 | 0.627 | 0.705 | 1.15 | 0.982 | 1.04
23 | Cc1ccc(-c2c(-c3nn(C)c4ncnc(N5CC[C@H](N6CCCCC6)C5)c34)cnn2C)cc1 | 0.748 | 0.927 | 0.814 | 1.22 | 0.843 | 1.27

Row | SMILES | Euclidean distance [1] | Euclidean distance [2] | Euclidean distance [3] | Euclidean distance [4] | Euclidean distance [5] | Euclidean distance [6]
24 | CC[N+](C)(C)c1cccc(O)c1 [Edrophonium chloride] | 0.852 | 0.865 | 0.738 | 0.728 | 0.598 | 0.943
25 | CC(=O)OC(C)OC(=O)C(C)c1ccc(-c2ccccc2)c(F)c1 (stereo unspecified) [Flurbiprofen Axetil] | 1.28 | 0.882 | 0.893 | 1.57 | 1.39 | 1.44
26 | Cc1cnc(C(=O)O)c[n+]1[O-] [Acipimox] | 1.86 | 0.99 | 0.959 | 0.682 | 1.59 | 0.964
27 | N#Cc1ccc([C@H]2CCc3cncn32)c(F)c1 [Osilodrostat (LCI699)] | 1.39 | 1.28 | 1.56 | 1.68 | 0.588 | 1.57
28 | COC(=O)C1=C(C)NC(C)=C(C(=O)OCCN2CCN(C(c3ccccc3)c3ccccc3)CC2)C1c1cccc([N+](=O)[O-])c1 (stereo unspecified) [Manidipine 2HCl] | 1.93 | 2.35 | 1.3 | 1.11 | 1.84 | 1.95
29 | CCOc1ccc(Cc2cc([C@]34OC[C@](CO)(O3)[C@@H](O)[C@H](O)[C@H]4O)ccc2Cl)cc1 [Ertugliflozin] | 1.45 | 0.762 | 1.22 | 0.862 | 0.465 | 1.23
30 | CCN(CCCc1ccccc1)CCCc1ccccc1 [Alverine Citrate] | 0.97 | 1.06 | 1.22 | 1.12 | 0.789 | 1.01
31 | CC(CCc1ccccc1)NCC(O)c1ccc(O)c(C(N)=O)c1 (stereo unspecified) [Labetalol HCl] | 1.08 | 0.727 | 0.701 | 1.03 | 0.361 | 1.22
32 | Cn1c(=O)n(-c2ccc(C(C)(C)C#N)cc2)c2c3cc(-c4cnc5ccccc5c4)ccc3ncc21 [BEZ235 (NVP-BEZ235. Dactolisib)] | 3.77 | 3.79 | 1.66 | 2.82 | 0.961 | 4.78
33 | O=C(NCCCNc1nc(Nc2cccc(NC(=O)N3CCCC3)c2)ncc1I)c1cccs1 | 2.35 | 4.29 | 3.26 | 3.8 | 2.12 | 4.44
34 | NC(=O)c1ccccc1O [Salicylamide] | 1.39 | 1.58 | 1.56 | 1.4 | 0.71 | 2.3
35 | Cc1cc(-c2ncc(CC(=O)Nc3ccc(-c4cnccn4)cn3)cc2C)ccn1 | 1.05 | 1.24 | 0.884 | 0.878 | 0.741 | 0.931
36 | C[C@@H]1COC(Nc2ccc3ncnc(Nc4ccc(OCc5nccs5)c(Cl)c4)c3c2)=N1 [Varlitinib] | 1.45 | 1.22 | 1.15 | 1.15 | 2.16 | 1.56
37 | CNC(=O)CN(CCN(CCN(CC(=O)[O-])CC(=O)NC)CC(=O)[O-])CC(=O)[O-].O.[Gd+3] [Gadodiamide Hydrate] | 1.58 | 0.803 | 1.3 | 1.38 | 0.469 | 0.986
38 | Cc1c(N)c(=O)n(-c2ccccc2)n1C [4-Aminoantipyrine] | 1.29 | 0.968 | 1.5 | 0.907 | 0.845 | 1.32
39 | O=C(O)Cn1nnc(-c2cc(N3CCC(Oc4cc(F)ccc4Br)CC3)no2)n1 | 0.964 | 1.38 | 0.83 | 0.907 | 2.08 | 0.751
40 | CNCCc1ccccn1 [Betahistine 2HCl] | 1.56 | 0.851 | 1.21 | 0.822 | 0.61 | 1.03
41 | CC(C)(C)c1cc(NC(=O)Nc2ccc(-c3cn4c(n3)sc3cc(OCCN5CCOCC5)ccc34)cc2)no1 [Quizartinib (AC220)] | 3.28 | 2.67 | 1.42 | 1.43 | 2.93 | 1.37
42 | CCCCC1=NC2(CCCC2)C(=O)N1Cc1ccc(-c2ccccc2S(=O)(=O)Nc2noc(C)c2C)c(COCC)c1 | 1.6 | 0.599 | 1.01 | 0.872 | 0.445 | 0.927
43 | CCN(CC)CCNC(=O)c1cc(S(C)(=O)=O)ccc1OC [Tiapride Hydrochloride] | 0.725 | 0.496 | 0.652 | 0.955 | 0.542 | 0.874
44 | CNC(=O)[C@@H](NC(=O)[C@H](CC(C)C)[C@H](O)C(=O)NO)C(C)(C)C [Marimastat (BB-2516)] | 1.09 | 2.02 | 1.14 | 1.06 | 0.866 | 1.4
45 | Cc1[nH]c(=O)c(C#N)cc1-c1ccc2nccn2c1 [Olprinone] | 1.08 | 1.07 | 0.61 | 1.08 | 0.547 | 1.11
46 | O=C1NC(=O)C(c2ccccc2[N+](=O)[O-])=C1Nc1ccc(O)c(Cl)c1 | 1.2 | 0.916 | 0.978 | 0.936 | 0.886 | 1.1
